IMPase inh: cell-permeable inhibitors of inositol monophosphatase (IMPase); P97697; CHO-M1 cells, IP1 accumulation, HTRF TR-FRET ratio; inhibition (IP1 accumulation), % at 46.1 µM; 120,000 tested, under 10 active; AID 901; active = well fitted curve in the direction sought with a large enough effect in the signal ratio, not every such curve was filed as active; inconclusive = small, poorly fitted or top-dose-only effect, or a change in a side signal; inactive = no such curve, though single readings can be large or run the other way; the % refers to the signal ratio;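 note: cells stimulated with carbachol in lithium chloride buffer; plate controls were DMSO basal wells for no effect and reference inhibitor wells for full effect; higher means more IMPase inhibition seen as more IP1 and lower FRET ratio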
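Carbachol-driven Gq signalling in CHO-M1 cells (2000/well) generates IP1. Compounds that block IMPase raise IP1 and so reduce the FRET signal from Eu-anti-IP1 and d2-IP1 after a 10 min room-temperature lysis.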
ALDH1A1 inh: inhibitors of human aldehyde dehydrogenase 1A1 | P00352 | Purified ALDH1A1, NADH fluorescence, propionaldehyde substrate | Potency, µM (highest dose often 75.3 µM), for inactives: at the highest dose activity, negative = inhibition, usual class: inhibitors | 220,000 tested, 7.3% active | AID 1030;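 note: potency is the fitted concentration of half-maximal effect; plate controls were no enzyme wells and a reference inhibitor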
Target sequence (P00352 whole entry, looked up): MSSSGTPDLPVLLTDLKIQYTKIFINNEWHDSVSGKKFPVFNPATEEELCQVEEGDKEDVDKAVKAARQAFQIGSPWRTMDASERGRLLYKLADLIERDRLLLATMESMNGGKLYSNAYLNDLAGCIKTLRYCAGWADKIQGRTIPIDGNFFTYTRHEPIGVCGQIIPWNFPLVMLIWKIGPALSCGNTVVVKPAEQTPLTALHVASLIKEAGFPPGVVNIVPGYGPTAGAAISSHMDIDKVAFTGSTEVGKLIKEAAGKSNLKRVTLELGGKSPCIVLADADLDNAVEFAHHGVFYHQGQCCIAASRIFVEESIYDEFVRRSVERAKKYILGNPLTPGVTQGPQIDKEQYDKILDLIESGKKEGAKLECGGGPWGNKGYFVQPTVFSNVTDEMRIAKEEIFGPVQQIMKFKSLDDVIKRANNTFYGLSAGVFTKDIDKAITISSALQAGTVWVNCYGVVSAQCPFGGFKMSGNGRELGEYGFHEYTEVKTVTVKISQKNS
IMPase Li cell: cell-permeable IMPase inhibitors with lithium potentiation | Potency, µM (top dose mostly 59.4 µM), without a hit: at the highest dose activity, negative = IMPase inhibition, usual class: inhibitors | AID 1457 | CHO-M1 cells, IP1 TR-FRET (IP-One), carbachol + lithium | 210,000 tested, 0.35% active; active = well fitted inhibition curve with a large enough effect; inconclusive = small, poorly fitted or top-dose-only effect; inactive = no such curve, though single readings can be large or run the other way;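 note: IP1 builds up when IMPase is blocked and the TR-FRET signal falls; potency is the fitted concentration of half-maximal effect; plate controls were basal vehicle for no effect and high inhibitor control for full effect; nearly all actives have a fitted effect of over 50% in size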
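Readout is a homogeneous TR-FRET IP1 immunoassay (Ex 320, Em 665 and 620), where raised cytosolic IP1 lowers signal. Cells were CHO-M1 treated 30 min at 37C with test compounds plus a little lithium; AC50 values came from Hill-equation fitting.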
HPGD inh: blocks human HPGD enzyme activity; purified HPGD, NADH fluorescence kinetic, PGE2 substrate; Potency, µM, for the others: at the top dose activity change, negative = inhibition, usual class: inhibitors; 150,000 tested, 4.3% active; note: potency is the fitted concentration of half-maximal effect
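20 nM HPGD preincubated 15 min at room temperature with compound in 50 mM Tris-HCl pH 8, 0.01% Tween 20. Started with 1 mM NAD+ and 30 uM prostaglandin E2; NADH fluorescence (360/450 nm) read 5 times over 30-s intervals, last minus first.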
PNC inhibitor: blocks assembly of the perinucleolar compartment; 140,000 tested, 3.1% active; AID 2417; activity change (PNC), negative = inhibition, % at 10 µM; PC3M PTB-GFP, PNC prevalence imaging, 16 h; stronger effect = lower value;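 active = readout at or below -70, meaning at least 70% loss of cells showing the perinucleolar compartment, a nuclear body marking cancer cells; inconclusive = readout between -30 and a set limit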;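 note: plate controls were DMSO wells for no effect and camptothecin positive control wells for full effect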
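Read-out is percentage of cells bearing a perinucleolar compartment, from automated 20x imaging of fixed, Hoechst-stained PC3M PTB-GFP cells. Cells were seeded 4 h, then exposed 16 h to compound (23 nl of library stock) in duplicate plates.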
* marks the source's active call; other numbers are inactive results; ? = inconclusive; . = no result shown; [ ] = remark or other dose. Rows were chosen to be rich in hits. Some 11% of all compounds tested hit in one or more screens of this group. Unless noted, calls come from the whole dose curve; as a rule, active = well fitted inhibition curve with a large enough effect (not every such curve was filed as active); inconclusive = small, poorly fitted or top-dose-only effect, or another doubt; inactive = no such curve, though single readings can be large or run the other way. Unless noted, % is set by controls: 0 for no effect and ±100 for the full control effect.

SMILES | IMPase inh | ALDH1A1 inh | IMPase Li cell | HPGD inh | PNC inhibitor
COc1cccc(CN2CCNC(=O)C2CC(=O)O)c1OC (configuration not stated) | -15 | ? | 1% | -4% | ?
CCC/C=C(\CCC)C(NS(=O)(=O)c1ccc(-c2ccccc2)cc1)c1ccc(C(=O)OC)cc1 (configuration not stated) | . | -9% | -3% | -10% | .
CCC1(O)CC2CN(CCc3c([nH]c4ccccc34)[C@@](C(=O)OC)(c3cc4c(cc3OC)N(C)C3[C@]45CCN4CC=C[C@@](CC)([C@@H](OC(C)=O)[C@]3(O)C(=O)OC)[C@H]45)C2)C1 (some centres not stated) | . | -11% | -8% | -5% | .
CC(C(=O)NC(=O)NC1CCCCC1)N1CCN(C(c2ccccc2)c2ccccc2)CC1 (configuration not stated) | 11 | 2% | 39%[38.3 µM] | -8% | 27
COc1ccc2c(C)c(C(=O)O)oc2c1 | -20 | ? | -35%[38.3 µM] | -29% | ?
CC(=O)[C@@H]1[C@@H](C(=O)c2ccccc2)[C@]2(C(=O)Nc3ccccc32)[C@H]2C=Cc3cc(F)ccc3N12 | . | ? | 1% | -19% | 3
CC1=CC(C)C2COC(c3ccc[n+](C)c3)C1C2C (configuration not stated) | . | 1% | 13% | 3% | -3
CCN(CC)S(=O)(=O)c1ccc(C)c(NC(=S)NNC(=O)C2CC2)c1 | . | 8.9µM* | 6% | -18% | ?
COc1cccc(Cn2c(=O)cnc3cnc(N(C)C)nc32)c1 | . | ? | 15% | . | .
O=C(O)c1ccccc1-c1ccc(/C=c2\sc3nc4cc(Br)cnc4n3c2=O)o1 | 7 | 22µM* | -18%[38.3 µM] | 32µM* | ?
CCn1c(C)cc(/C=C2/NC(=O)N(c3ccccc3)C2=O)c1C | . | 13µM* | 1% | . | .
COc1ccccc1-c1ccc(=O)n(CC(=O)NCC2CCCO2)n1 (configuration not stated) | . | 0% | -4% | . | .
CCOc1ccccc1C(=O)N1CCC(n2nnc3cc(C(F)(F)F)ccc32)CC1 | 4 | 28µM* | 7% | -4% | -2
O=C(Cc1ccccc1F)Nc1nc(-c2cccnc2)cs1 | . | 25µM* | -11% | . | .
COc1ccc(CC2(CO)CCN(S(=O)(=O)c3sccc3C)CC2)cc1 | . | 8.9µM* | 18% | . | .
COc1cc(NC(=O)Cn2ncc(Cl)c(Cl)c2=O)c(C)cc1[N+](=O)[O-] | . | 2µM* | 12% | . | .
CC(C)OC(=O)CN1C(=O)C(C)(C)Oc2ccc(C(=O)NC3CC3)cc21 | 0 | 11µM* | 16%[38.3 µM] | -13% | ?
Cn1cccc1/C=N/n1c(-c2ccc(C(C)(C)C)cc2)n[nH]c1=S | 0 | ? | 4%[38.3 µM] | 11µM* | 54
COc1ccc(/C=N/Nc2nc(NCc3ccco3)nc(Nc3ccc(OC)cc3)n2)cc1 | . | 11µM* | 16% | -27% | 14
N#C/C(=C/c1cn(CC(=O)O)c2ccccc12)C(=O)Nc1ccccc1 | . | 25µM* | 7% | . | .
CCCc1nc(NC(=O)c2ccccc2)nc(NC(=O)c2ccccc2)n1 | . | 8% | . | . | .
CCN(CC)S(=O)(=O)N1CCC(C(=O)NCCC2=CCCCC2)CC1 | . | 2.5µM* | -5% | . | .
COc1cccc(Cn2c(=O)c(-c3cccc(Cl)c3)nc3cncnc32)c1 | . | -8% | 5% | -21% | .
CSc1nc(-c2ccccc2)nc(NC(C)=O)c1C(C)=O | . | 2% | -2% | . | .
COCC(C)n1c(C)cc(C(=O)COC(=O)c2ccc(N3CCCC3=O)cc2)c1C (configuration not stated) | 5 | 25µM* | 22%[38.3 µM] | -13% | -20
CN(C)c1ccc(C2N(C(=O)N3CCOCC3)CCN2S(=O)(=O)c2ccccc2)cc1 (configuration not stated) | 2 | 1µM* | 0%[38.3 µM] | -14% | -8
O=C(NC1(C(F)(F)F)NC(=O)N(CCc2ccccc2)C1=O)c1ccccc1Cl (configuration not stated) | -4 | . | . | . | .
O=C(NNC(=S)Nc1cccc(C(F)(F)F)c1)c1ccc(Cl)cc1Cl | . | 20µM* | -1% | -15% | -1
Cc1ccc([N+](=O)[O-])cc1N/C=C/C(=O)c1ccco1 | -1 | 22µM* | 14%[38.3 µM] | -24% | 2
O=C(NCCOc1ccc(Cl)cc1)C1CC(=O)N(c2ccc(F)cc2)C1 (configuration not stated) | 1 | 25µM* | 4%[38.3 µM] | -12% | 36

High-throughput results (PubChem)
